In the library only some 21% were active in any assay of this set; here they are far more common.
NS1 function inh – influenza NS1 inhibition | Potency, µM (doses to about 46.1 µM) | hit rate 0.4% among 270,000 | AID 2326; calls by dose curve; further: actives are rising curves; nearly all actives have a fitted effect of over 50% in size
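S. cerevisiae expressing influenza A NS1, grown in glucose, washed, then diluted 1:100 into pH 6.0 -URA galactose medium with 23 nl compound. Growth recovery read as OD600; NS1-free strain serves as control.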
Shiga toxin inh – Shiga toxin inhibition; Vero cells, Shiga toxin protein synthesis inhibition reporter; inhibition, % at 38.7 µM; hit rate 9.2% among 290,000; in the data active means inhibition mostly above about 28%, no sharp cut-off; inactive means mostly below about 43%
FBPA Giardia inh – inhibitors of Giardia lamblia fructose-1,6-bisphosphate aldolase; purified Giardia FBPA; Potency, µM (titrated, usually from 59.6 µM), usual class: inhibitors; AID 2451; A8B2U2; hit rate 0.71% among 290,000; further: nearly all actives have a fitted effect of over 55% in size
Target sequence (A8B2U2 whole entry, looked up): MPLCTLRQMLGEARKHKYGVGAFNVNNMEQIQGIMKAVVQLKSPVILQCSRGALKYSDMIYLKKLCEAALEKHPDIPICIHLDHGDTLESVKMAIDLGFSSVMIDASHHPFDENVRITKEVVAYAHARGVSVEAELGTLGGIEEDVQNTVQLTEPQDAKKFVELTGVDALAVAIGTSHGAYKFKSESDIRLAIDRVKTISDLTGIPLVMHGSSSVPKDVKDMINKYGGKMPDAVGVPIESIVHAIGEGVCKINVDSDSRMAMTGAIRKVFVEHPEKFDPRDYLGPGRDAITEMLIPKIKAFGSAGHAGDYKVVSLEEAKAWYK
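Giardia FBPA (40 nM reagent) was preincubated 10 min at RT with compound (up to 57.5 uM final), then substrate plus GAPDH/TPI/NAD/arsenate coupling system with diaphorase/resazurin was added; resorufin fluorescence (525/598 nm) was read after 20 min.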
Pf growth 96h – P. falciparum growth inhibition at 96 hour, primary screen for plastid delayed-death inhibitors. hit rate 6.9% among 320,000. AID 504834. Potency, µM (highest dose often 28.7 µM), most hits filed as inhibitors. P. falciparum luciferase reporter growth, 96 h
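Two-generation exposure (96 h) targets delayed-death phenotype. Reporter parasites carrying integrated firefly luciferase, in red cells at 2% hematocrit and 0.05% parasitemia final, kept at 37 C, 5% CO2; luminescence loss indicates inhibition.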
Pf growth 48h – P. falciparum growth inhibition at 48 hours (one generation); AID 504832; P. falciparum luciferase growth in erythrocytes, 48 h; hit rate 5.9% among 310,000; Potency, µM (series often up to 28.7 µM), usual class: inhibitors
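A one-generation exposure of luciferase-tagged malaria parasites in RPMI 1640/Albumax erythrocyte culture, 37 C and 5% CO2. Inhibition is inferred from decreased luminescence after adding detection reagent.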
Cycloheximide cs – counter-screen for Shiga toxin inhibitors: cycloheximide protein synthesis inhibition; cell reporter, cycloheximide protein synthesis inhibition counterscreen; hit rate 12% among 300,000; max response, %; in the data active means max response mostly above about 13%, no sharp cut-off; inactive means mostly below about 14%; further: read at 38.3 µM for the half of the compounds with a filed dose
Of the large screens only hits and unclear results are named; the others gave an inactive call. Unless noted, the call rests on the fitted dose curve; in most records, active means well fitted curve in the direction sought with a large enough effect; inconclusive means small, poorly fitted or top-dose-only effect, or another doubt; inactive means no such curve, though single readings can be large; an effect the other way counts as inactive or inconclusive.

O=[N+]([O-])c1ccccc1Nc1nc(-c2cccnc2)cs1	Pf growth 96h inconclusive, Pf growth 48h inconclusive, Cycloheximide cs 26 (no result: Shiga toxin inh)
COC(=O)C1CCN(C(=O)c2cc3c(=O)n4cccc(C)c4nc3n2Cc2ccccc2)CC1	Pf growth 96h 4.1µM, Pf growth 48h 5.9µM
CCOc1ccc(C2Sc3ccccc3NC3=C2C(=O)OC3)cc1 (stereo not given)	Pf growth 96h inconclusive, Cycloheximide cs 23
COc1cc(C2/C(=C(\O)c3ccc4c(c3)CC(C)O4)C(=O)C(=O)N2CC2CCCO2)cc(OC)c1OC (stereo not given)	none
CCN(CC)CCCN1C(=O)C(=O)/C(=C(/O)c2ccc3c(c2)CC(C)O3)C1c1cccnc1 (stereo not given)	Pf growth 96h 1.47µM
CC(C)CN(CCCNC(=O)CN1C(=O)COc2ccc(S(=O)(=O)N3CCOCC3)cc21)CC(C)C	Pf growth 96h inconclusive (no result: FBPA Giardia inh)
CC1Cc2cc(/C(O)=C3/C(=O)C(=O)N(CCN4CCOCC4)C3c3cccc(O)c3)ccc2O1 (stereo not given)	Shiga toxin inh 91.3, Pf growth 96h inconclusive, Cycloheximide cs 62.3
Cc1ccc(-c2c(C(=O)N/N=C/c3cccc(Cl)c3)nnn2-c2nonc2N)cc1	FBPA Giardia inh inconclusive, Pf growth 96h inconclusive, Pf growth 48h 0.052µM
Cc1ccc(-c2c(C(=O)N/N=C/c3ccoc3)nnn2-c2nonc2N)cc1	Pf growth 96h 3.3µM, Pf growth 48h 9.3µM
CC(C)(C)Nc1oc(-c2ccccc2)nc1-c1ccccc1	none (no result: NS1 function inh, Shiga toxin inh, Pf growth 96h, Pf growth 48h, Cycloheximide cs)
COc1ccc(-n2c(SCC(N)=O)nc3sc4c(c3c2=O)CCN(C)C4)cc1	Pf growth 96h 2.1µM, Pf growth 48h inconclusive
CC(CCc1ccc(O)cc1)N1CCC(Oc2ccc(C(=O)N3CCCC3)cc2)CC1 (stereo not given)	none (no result: FBPA Giardia inh)
Cc1ccccc1C(=O)N1CCN(c2ccc(NC(=O)c3ccco3)cc2Cl)CC1	Pf growth 48h 3.3µM
CSc1ncccc1C(=O)OCC(=O)N(CC(C)C)c1c(N)n(Cc2ccccc2)c(=O)[nH]c1=O	none (no result: FBPA Giardia inh)
O=C(CCC(=O)Nc1ccccc1Cl)NN=C1CCCC1	none (no result: FBPA Giardia inh)
Nc1ccccc1S(=O)(=O)NCCCCc1ccccc1	none
COc1ccc(C(=O)N2CCCCCCC2)cc1OC1CCN(C(C)C)CC1	Pf growth 96h 3.7µM
O=C(CSc1ccccc1)N/N=C/c1ccccc1O	Pf growth 48h inconclusive, Cycloheximide cs 25
COCC(=O)Nc1nc2ccc(C)cc2s1	Shiga toxin inh 65, Cycloheximide cs 52 (no result: Pf growth 96h)
Cc1ccc(-c2c(C(=O)N/N=C/c3ccc(C)o3)nnn2-c2nonc2N)cc1	Pf growth 96h 2.3µM, Pf growth 48h inconclusive (no result: FBPA Giardia inh)
CCN(CC)C(=O)c1cccc(NC(=O)c2cc(C3CC3)nc3c2cnn3C(C)C)c1	Pf growth 96h 5.22µM, Pf growth 48h inconclusive (no result: NS1 function inh, Shiga toxin inh, FBPA Giardia inh, Cycloheximide cs)
COc1cccc(C=Nc2ccc(N3CCOCC3)cc2)c1O	Pf growth 96h inconclusive
Cc1ccc(NC(=O)CCNS(=O)(=O)c2ccc3[nH]c(=O)oc3c2)cc1F	FBPA Giardia inh inconclusive, Pf growth 48h inconclusive
Cc1nc(/N=C\c2ccc(N(C)C)cc2)sc1C	none (no result: NS1 function inh, Shiga toxin inh, FBPA Giardia inh, Cycloheximide cs)
COC(=O)C1=C(C(=O)OC)[C@@H]2N(C)c3ccc(OC)cc3[C@@]23C[C@@H](C(=O)OC)N(S(=O)(=O)c2ccc(C(F)(F)F)cc2)C3=N1	none (no result: NS1 function inh, Shiga toxin inh, Pf growth 96h, Pf growth 48h, Cycloheximide cs)
CCCNC(=O)C(Cc1ccccc1)NS(=O)(=O)c1ccc2c(c1)c(=O)n(C)c(=O)n2C (stereo not given)	Pf growth 96h inconclusive (no result: Pf growth 48h)
CN(C)C(=O)CSc1nnc(Cc2ccccc2)n1CC1CCCO1 (stereo not given)	Pf growth 96h inconclusive (no result: NS1 function inh)
O=P(OC1CCCCC1)(OC1CCCCC1)C(O)c1ccc(Cl)cc1Cl (stereo not given)	NS1 function inh inconclusive, Pf growth 48h 1.9µM (no result: Pf growth 96h)
O=C(CN1C(=O)S/C(=C\c2ccc(Cl)cc2)C1=O)NCCCn1ccnc1	Pf growth 96h inconclusive, Cycloheximide cs 17 (no result: FBPA Giardia inh)
COC(=O)C1=C(C)N=C2SC(C)C(=O)N2C1c1cccc(F)c1 (stereo not given)	NS1 function inh inconclusive
Cc1ccc(S(=O)(=O)NC2=C(N3CCN(Cc4ccccc4)CC3)C(=O)c3ccccc3C2=O)cc1	FBPA Giardia inh inconclusive, Pf growth 48h inconclusive (no result: Pf growth 96h)
O=C(CN1C(=O)S/C(=C\c2cccc(Cl)c2)C1=O)NCCCn1ccnc1	none (no result: FBPA Giardia inh)
COc1ccc(CCNC(=O)c2cc3c(=O)n4cccc(C)c4nc3n(CC3CCCO3)c2=N)cc1 (stereo not given)	Pf growth 96h inconclusive, Pf growth 48h 1.5µM
Oc1cccc(/C=N/N2CCCCC2)c1O	Shiga toxin inh 96, Cycloheximide cs 40
CSc1cccc(NS(=O)(=O)c2ccc3c(c2)oc(=O)n3C)c1	Pf growth 96h 12µM (no result: Pf growth 48h)
CC(C)(C)c1ccc(C(=O)NC(=S)Nc2nc3c(s2)CCCC3)cc1	Shiga toxin inh 113, Cycloheximide cs 69
